NR3A LBD binder = binders of NR3A ligand-binding domain, primary screen, biophysical, differential scanning fluorimetry, uHTS | AID 1259313, 2017 | hit rate 2.5% among 340,000 | Tm shift relative to glycine control, % at 25 µM | NR3A LBD differential scanning fluorimetry, Tm shift; 0% = protein alone, 100% = glycine-bound protein | Glutamate receptor ionotropic, NMDA 3A (GRIN3A) ligand-binding domain;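 active means melting temperature shift of at least 10% of the positive control shift, at one fixed dose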
ADAM10 inh = human ADAM10 inhibitors, primary screen, biochemical, QFRET, HTS; Disintegrin and metalloproteinase domain-containing protein 10 (Homo sapiens), O14672; recombinant ADAM10, EDANS/DABCYL FRET peptide cleavage, 3 h; inhibition, % at 7 µM; hit rate 0.62% among 370,000; AID 720582, 2013;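 active means inhibition above a per-campaign cutoff equal to the mean of compounds falling between control-based bounds plus 3 SD, cut at about 20% in these data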
AHR activator = AHR activators, primary screen, cell-based, luminescence, luciferase reporter, human. Aryl hydrocarbon receptor (Homo sapiens), P35869. AHR-responsive luciferase reporter cells. activation, % at 5 µM. hit rate 2.5% among 320,000; in the data active means activation above about 47%
Target sequence (P35869 whole entry, looked up): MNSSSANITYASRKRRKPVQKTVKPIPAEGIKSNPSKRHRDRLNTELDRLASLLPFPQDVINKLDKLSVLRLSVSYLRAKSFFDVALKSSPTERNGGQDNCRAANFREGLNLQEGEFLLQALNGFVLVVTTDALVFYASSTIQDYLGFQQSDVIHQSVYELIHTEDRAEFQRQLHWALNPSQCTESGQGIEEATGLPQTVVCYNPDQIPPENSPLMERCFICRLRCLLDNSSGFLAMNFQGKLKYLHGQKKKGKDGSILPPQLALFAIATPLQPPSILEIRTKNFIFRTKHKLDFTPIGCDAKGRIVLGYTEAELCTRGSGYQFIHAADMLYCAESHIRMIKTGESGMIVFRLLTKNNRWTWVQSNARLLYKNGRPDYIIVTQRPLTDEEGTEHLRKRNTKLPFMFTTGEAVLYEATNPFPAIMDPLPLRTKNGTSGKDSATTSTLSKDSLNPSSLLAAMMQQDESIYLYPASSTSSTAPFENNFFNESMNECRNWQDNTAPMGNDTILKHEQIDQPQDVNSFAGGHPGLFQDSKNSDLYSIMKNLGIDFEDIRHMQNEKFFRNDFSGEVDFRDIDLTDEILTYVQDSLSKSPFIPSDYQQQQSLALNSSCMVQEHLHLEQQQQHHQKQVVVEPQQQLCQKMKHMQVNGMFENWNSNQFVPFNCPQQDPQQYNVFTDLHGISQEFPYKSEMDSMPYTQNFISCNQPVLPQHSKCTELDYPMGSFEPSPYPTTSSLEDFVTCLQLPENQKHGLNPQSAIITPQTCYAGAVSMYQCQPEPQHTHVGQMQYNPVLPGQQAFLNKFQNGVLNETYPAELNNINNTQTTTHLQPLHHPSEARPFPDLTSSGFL
rCAG RNA binder = binders of r(CAG) RNA repeats, primary screen, biochemical, fluorescence; r(CAG) RNA repeat, TO-PRO-1 dye displacement fluorescence; inhibition, % at 3 µM; hit rate 1.3% among 370,000; AID 651821, 2012;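 active means inhibition above the plate cutoff, the mean of all test compounds on that plate plus 3 SD, cut at about 35% in these data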;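 further: higher means more dye released from RNA so lower well fluorescence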
proKLK7 act = proKLK7 zymogen activators, primary screen, biochemical, fluorescence intensity; Kallikrein-7 (Homo sapiens), P49862; purified proKLK7, EDANS-DABCYL substrate fluorescence; 100% is mature enzyme control, 0% vehicle; activation, % at 7 µM; hit rate 0.9% among 370,000; AID 652039, 2013;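 active means activation above the mean of all tested compounds plus 3 SD, computed per campaign excluding outliers beyond control limits, cut at about 13% in these data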
ADAM17 inh = ADAM17 inhibitors, primary screen, biochemical, QFRET. Disintegrin and metalloproteinase domain-containing protein 17 (Homo sapiens), P78536. recombinant ADAM17, EDANS/DABCYL FRET peptide cleavage. inhibition, % at 6.95 µM. hit rate 0.83% among 370,000;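 active means inhibition above the mean of compounds lying between control limits plus 3 SD, set per campaign, cut at about 8.5% in these data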
rCAG bind conf = small molecules binding CAG repeat RNA – biochemical, fluorescence, confirmation; shares compounds with rCAG RNA binder; r(CAG) RNA repeat, TO-PRO-1 dye displacement fluorescence; inhibition, % at 3 µM; hit rate 70% among 4,300;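 active means inhibition above a per-plate cutoff, the mean inhibition of sample wells plus 3 SD, cut at about 35% in these data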;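 further: loss of TO-PRO-1 fluorescence as compound displaces dye from 1x1 AA loop RNA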
DNA CAG counter = displacement of TO-PRO-1 from CAG DNA duplex, counter-screen for rCAG RNA repeat binder project, biochemical, fluorescence, TO-PRO-1 dye, d(CAG) DNA oligo; d(CAG) DNA oligo TO-PRO-1 dye displacement; AID 652068, 2013; hit rate 94% among 4,300; inhibition, % at 3 µM; shares compounds with rCAG RNA binder;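 active means inhibition above its plate's cutoff, the mean test-well inhibition plus 3 SD, cut at about 4.8% in these data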;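 further: hits displace the dye from DNA and so lower well fluorescence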
proKLK7 act conf = proKLK7 zymogen activators, confirmation, biochemical, fluorescence intensity, triplicate | shares compounds with proKLK7 act | purified proKLK7, EDANS-DABCYL substrate fluorescence; scaled: vehicle 0, mature enzyme 100 | activation, % at 7 µM | hit rate 68% among 3,200 | AID 686949, 2013;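 active means activation, as change over the incubation, above the mean of all tested compounds plus 3 SD, cut at about 13% in these data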
EDANS interfere = EDANS-DABCYL substrate optical interference, artefact control for kallikrein-7 zymogen activator project, biochemical, fluorescence intensity, high throughput. no enzyme, 4 h; solvent 0%, active enzyme control 100%. AID 686952, 2013. activation, % at 7 µM. hit rate 80% among 3,200. shares compounds with proKLK7 act;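 active means activation above the all-compound mean plus 3 SD, ignoring values outside control-based bounds, cut at about 4.8% in these data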;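 further: value is the 4 h activation minus the activation read at time zero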
K7 EDANS ctr = optically interferes with EDANS-DABCYL fluorescence, kallikrein-7 activator counter-screen; shares compounds with proKLK7 act; EDANS-DABCYL peptide fluorescence interference, no enzyme; EC50, µM; hit rate 20% among 250;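 active means compounds that raise the fluorescence signal in this interference counterscreen, with EC50 at or below 10 µM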;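 further: intact quenched peptide substrate alone read at 355 nm excitation and 520 nm emission; signal is fluorescence gain from T0 to T4 after four hours at room temperature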
ADAM10 confirm = human ADAM10 inhibitors, confirmation, biochemical, QFRET, triplicate. hit rate 1% among 2,100. shares compounds with ADAM10 inh. AID 743208, 2013. inhibition, % at 6.95 µM. ADAM10 QFRET peptide cleavage, EDANS fluorescence;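 active means inhibition above about 20% chosen separately for each screening run, limit read from the data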
ADAM17 ctr = ADAM17 inhibitors, counter-screen for ADAM10 exosite inhibitor project, biochemical, QFRET, high throughput; shares compounds with ADAM10 inh; ADAM17 QFRET peptide cleavage, EDANS fluorescence; inhibition, % at 6.95 µM; hit rate 0.5% among 2,100;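 active means mean triplicate inhibition above the solvent-only control wells' mean plus 3 SD, cut at about 12% in these data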
ADAM10 counter = ADAM10 inhibitors, counter-screen for ADAM17 exosite inhibitor project, biochemical, FRET, human ADAM10; recombinant ADAM10, EDANS/DABCYL FRET peptide cleavage, 3 h; hit rate 47% among 2,900; shares compounds with ADAM17 inh; inhibition, % at 6.95 µM;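 active means mean inhibition over the triplicate runs exceeds the activity threshold set in the earlier primary screen, cut at about 20% in these data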
ADAM17 confirm = ADAM17 inhibitors, hit retest, confirmation, biochemical, QFRET peptide cleavage | inhibition, % at 6.95 µM | shares compounds with ADAM17 inh | hit rate 65% among 2,900 | recombinant ADAM17, EDANS/DABCYL QFRET peptide cleavage;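 active means mean inhibition across replicates above the hit cutoff set in the primary screen, cut at about 8.5% in these data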
Numbers stand for hits; n = inactive; x = no result given. Rows were chosen to be rich in hits. Some 7% of all compounds tested hit in one or more screens of this group.

SMILES	NR3A LBD binder	ADAM10 inh	AHR activator	rCAG RNA binder	proKLK7 act	ADAM17 inh	proKLK7 act conf	EDANS interfere	others
O=C(/C=C(\Nc1cccc(OC(F)F)c1)c1ccccc1)c1ccccc1	x	n	x	n	n	n	x	x
CC1(c2nnc(-c3cccc(Cl)c3)o2)CC(c2ccc(Cl)cc2)=NO1 (stereo not given)	n	n	n	n	n	n	x	x
C=CCN1[C@H](C)COc2cc(F)ccc2S1(=O)=O	x	n	x	n	n	n	x	x
O=C(OC12CCCN(C1)/C(=C/c1ccc(Cl)cc1)C2)c1cccc(F)c1 (stereo not given)	x	n	x	n	n	n	x	x
COC(=O)[C@]12C[C@H](CC(=O)NCc3cccc(C(F)(F)F)c3)C(=O)N(Cc3ccco3)C1=C[C@H](C1CCCC1)O[C@@H]2C	x	21	x	n	n	9.0	x	x	ADAM10 confirm=n;ADAM17 ctr=n;ADAM10 counter=n;ADAM17 confirm=8.9
Cn1ccsc1=NC(=O)c1ccc(S(C)(=O)=O)cc1	n	n	n	n	n	n	x	x
CCCCCCn1c(=O)n2n(c1=O)[C@@H]1CN(S(=O)(=O)c3ccc(C)cc3)C[C@]1(O)[C@@H](OC(=O)NCc1ccccc1)C2	x	22.0	x	n	n	9.9	x	x	ADAM10 confirm=n;ADAM17 ctr=n;ADAM10 counter=33.3;ADAM17 confirm=15.8
O=C(Nc1c(-c2ccccc2)nc2ncccn12)C1CC1	x	n	x	n	27.8	n	28.0	33.6
COc1ccc(S(=O)(=O)N2CCCCC2)cc1N(C)S(=O)(=O)c1ccccc1	n	n	n	n	n	n	x	x
COC(=O)/C=C/C(=O)Nc1cccnc1	n	n	n	n	n	n	x	x
COC(=O)C12C=C3CC(C)=C3C(=O)N1Cc1[nH]c3ccccc3c1C2 (stereo not given)	x	n	x	n	n	n	x	x
O=C(CN1C(=O)c2ccccc2C1=O)Nc1ccc(S(=O)(=O)N2CCOCC2)cc1	n	n	n	n	n	n	x	x
Nc1cc(C(=O)O)c(Oc2ccc(Cl)cc2Cl)cc1C(=O)O	n	n	n	n	26	n	57	51
CC(C)CCNC(=O)C1CCCN(C(=O)c2ccc3c(c2)NC(=O)CS3)C1 (stereo not given)	x	n	x	n	n	n	x	x
CCc1ccccc1NC(=O)CSc1nc2n[nH]c(C)c2c(=N)n1-c1ccc(OC)cc1	n	n	x	n	31	12	20	16	K7 EDANS ctr=3.3;ADAM10 counter=n;ADAM17 confirm=9.0
Cc1cc(-c2csc(NC(=O)c3cc4ccccc4o3)n2)c(C)n1C	n	n	n	44.2	n	10.9	x	x	rCAG bind conf=52.2;DNA CAG counter=25.4;ADAM10 counter=n;ADAM17 confirm=n
O=c1c(-c2ccc(Br)cc2)coc2c(CN3CCOCC3)c(O)ccc12	n	n	n	n	14	n	13	5.8	K7 EDANS ctr=n
C#CCOCCOCCOCCNc1nc(N2CCN(C(=O)CCCCCCCCCCNC(=O)[C@H]([C@@H](C)CC)n3cc(CCCCN=C(N)N)nn3)CC2)nc(N2CCN(C(=O)CCCCCCCCCCNC(=O)[C@H](CCCCN)n3cc(C[C@@H](C)CC)nn3)CC2)n1	x	x	n	x	x	x	x	x
Cc1ccc(S(=O)(=O)N/N=C/c2ccc(OS(=O)(=O)c3ccc(C)c([N+](=O)[O-])c3)cc2)cc1	n	26	n	35	n	12	x	x	rCAG bind conf=50;DNA CAG counter=15;ADAM10 confirm=n;ADAM17 ctr=n;ADAM10 counter=36;ADAM17 confirm=20
CCN(CC)S(=O)(=O)c1cccc(-c2n[nH]c(=S)n2/N=C/c2ccc(OC(F)F)cc2)c1	n	20	n	78	n	n	x	x	rCAG bind conf=64;DNA CAG counter=22;ADAM10 confirm=n;ADAM17 ctr=n
COc1cc(/C=C2\SC(=S)N(NC(=O)c3ccccc3OC)C2=O)ccc1O	n	n	x	58.0	n	10.5	x	x	rCAG bind conf=50.6;DNA CAG counter=19.1;ADAM10 counter=23.1;ADAM17 confirm=10.8
N#Cc1c(SCC(=O)OCc2ccccc2)nsc1SCC(=O)OCc1ccccc1	n	n	n	n	n	n	x	x
CC(=O)Nc1nc2ncccn2c1-c1ccc(C)cc1	x	n	x	n	22.5	n	48.5	49.6
CCCCCOC(=O)Nc1ccc(S(=O)(=O)Nc2cccc([N+](=O)[O-])c2)cc1	28	27	n	48	n	11	x	x	rCAG bind conf=45;DNA CAG counter=10;ADAM10 confirm=n;ADAM17 ctr=n;ADAM10 counter=24;ADAM17 confirm=13
O=[N+]([O-])c1ccc(-c2nc(Nc3cccc(O)c3)c3ccccc3n2)cc1	30	31	n	48	n	13	x	x	rCAG bind conf=n;DNA CAG counter=13;ADAM10 confirm=n;ADAM17 ctr=n;ADAM10 counter=34;ADAM17 confirm=17
O=C(OC12CCCN(C1)/C(=C/c1cccc(Cl)c1)C2)c1ccco1 (stereo not given)	x	n	x	n	n	n	x	x
Cc1c(O)c(=O)c2ccccc2n1C	n	n	n	n	92	n	73	64
COc1ccccc1NS(=O)(=O)c1cccc(NC(=O)Nc2cccc(Cl)c2)c1	23	31	n	35	n	n	x	x	rCAG bind conf=n;DNA CAG counter=13;ADAM10 confirm=n;ADAM17 ctr=n
CCOC(=O)c1cc(OC(C)=O)c2ccc(OC)c(OC)c2c1	x	n	x	n	14	n	n	n
